Test [1] is described as follows: ATG_CMV_CIS: Attagene CIS-FACTORIAL HepG2 Assay for human CMV (Internal Marker) (AID 2282928).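 Also: endpoint acts as a background internal control marker rather than a target.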 The conditions noted are these: HepG2 CMV promoter reporter, transcription factor profiling; actives raise or lower the signal. An outline of the steps:
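Fluorescence intensity of RT-PCR-derived reporter fragments, resolved by capillary electrophoresis, gives the signal. HepG2 liver cells bearing transfected cis-element reporters were treated 24 h; activity in either direction was fit relative to DMSO-treated controls.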

Test [2] in a line: ATG_DR4_LXR_CIS: Attagene CIS-FACTORIAL HepG2 Assay for human Liver X Receptor (LXR), DR4 submotif (AID 2282929). The conditions noted are these: HepG2 Attagene DR4 cis-reporter, mRNA transcription; actives raise or lower the signal. An outline of the steps: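 Total RNA from 24 h-treated, MRTU-transfected HepG2 cells underwent reverse transcription, PCR, fluorescent primer extension and restriction digestion before capillary electrophoresis. Both increases and decreases in reporter signal were fitted against DMSO.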

Test [3] in a line: ATG_AP_2_CIS: Attagene CIS-FACTORIAL HepG2 Assay for human Activator Protein 2 (AP-2) (AID 2282932). The conditions noted are these: HepG2 AP-2 cis-reporter, Attagene transcription factor profiling; actives raise or lower the signal. The gist of the method:
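Assay in transfected HepG2 with promoter-regulated reporters, 24 h incubation after dosing. Signal is reporter mRNA fluorescence (RT-PCR, capillary electrophoresis), analysed for both increases and decreases relative to DMSO controls.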

Test [4] addresses Transcription factor E2F1 (Homo sapiens) (UniProt Q01094). As to the kind of experiment: ATG_E2F_CIS: Attagene CIS-FACTORIAL HepG2 Assay for human E2F Transcription Factor 1 (AID 2282935). The conditions noted are these: HepG2 Attagene cis-reporter, E2F reporter RNA transcripts; actives raise or lower the signal. An outline of the steps: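 In this cis-factorial format, endogenous factor activity drives transfected reporters in HepG2; transcripts collected at 24 h are quantified by fluorescence after RT-PCR and capillary separation.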

Test [5] can be described thus: ATG_M_61_CIS: Attagene CIS-FACTORIAL HepG2 Assay for M61 Transcription Factor (Internal Marker) (AID 2282937). To be noted: HepG2 Attagene CIS-FACTORIAL M61 internal marker reporter; actives raise or lower the signal. The gist of the method: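 Transfect HepG2 with MRTUs; dose 24 h; isolate RNA; reverse-transcribe with DNase I treatment; PCR-amplify, FAM-label and cut with HpaI for 2 h at 37 C; resolve by CE. Bidirectional fitting against DMSO.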

Test [6] is described as follows: ATG_EGR_CIS: Attagene CIS-FACTORIAL HepG2 Assay for human Early Growth Response 1 (EGR1) (AID 2282938). To be noted: HepG2 Attagene CIS-FACTORIAL EGR reporter mRNA; actives raise or lower the signal. The gist of the method:
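After a 24 h treatment of transiently transfected HepG2 cells, total RNA was reverse-transcribed and reporter sequences PCR-amplified, labelled and run on capillary electrophoresis. Reporters sit under cis-regulatory promoters sensing endogenous factors.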

A short description of test [7]: ATG_Ets_CIS: Attagene CIS-FACTORIAL HepG2 Assay for human Erythroblast Transformation Specific (ETS) (AID 2282941). To be noted: HepG2 ETS cis-reporter transcription, actives raise or lower the signal. The gist of the method:
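Multiplexed reporter transcript profiling: HepG2, 24 h treatment, total RNA to cDNA, PCR, 6-FAM labelling, HpaI cut, capillary electrophoresis. Gain- or loss-of-signal fitted against DMSO.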

For test [8], the target named is Hepatocyte nuclear factor 3-beta (Homo sapiens) (UniProt Q9Y261). Nature of the test: ATG_FoxA2_CIS: Attagene CIS-FACTORIAL HepG2 Assay for human Forkhead box A2 (FOXA2) (AID 2282942). The conditions noted are these: HepG2 cis-reporter transcription factor activity, 24 h; actives raise or lower the signal. The gist of the method: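 24 h dosing of HepG2 bearing cis-reporter constructs; mRNA readout by RT-PCR/CE fluorescence; bidirectional fit, DMSO baseline.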

Test [9] in a line: ATG_FoxO_CIS: Attagene CIS-FACTORIAL HepG2 Assay for human Forkhead box O (FoxO) (AID 2282943). To be noted: HepG2 Attagene cis-reporter, FoxO element, mRNA; actives raise or lower the signal. An outline of the steps: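 24 h chemical exposure, HepG2 with transient cis-MRTU transfection. RNA extraction, oligo(dT) RT, reporter-specific PCR, primer-extension labelling, HpaI digestion, CE fragment analysis; bidirectional fit, DMSO baseline.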

Test [10] is described as follows: ATG_GATA_CIS: Attagene CIS-FACTORIAL HepG2 Assay for human GATA Binding Protein (AID 2282944). The conditions noted are these: HepG2 GATA cis-element reporter, Attagene multiplex mRNA; actives raise or lower the signal. An outline of the steps:
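HepG2 cells transiently transfected with multiplexed cis-element reporter units measure endogenous GATA activity; after 24 h compound exposure, reporter mRNA quantified by RT-PCR and capillary electrophoresis. Changes fitted in both directions vs DMSO.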

Test [11] is described as follows: ATG_ISRE_CIS: Attagene CIS-FACTORIAL HepG2 Assay for human Interferon Regulatory Factor 1 (IRF1) binding to an Interferon-Stimulated Response Element (ISRE) (AID 2282948). The conditions noted are these: HepG2 ISRE cis-reporter (Attagene), mRNA transcription readout; actives raise or lower the signal. The gist of the method: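 Signal reflects induction or loss of ISRE-linked reporter mRNA in transiently transfected HepG2 cells after a 24 h treatment, detected by fluorescent RT-PCR fragments on capillary electrophoresis and normalised to DMSO.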

The nature of test [12]: ATG_M_32_CIS: Attagene CIS-FACTORIAL HepG2 Assay for M32 Transcription Factor (Internal Marker) (AID 2282949).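 Also: background control marker of the multiplexed CIS panel rather than a real target.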 The conditions noted are these: HepG2 Attagene cis-factorial M32 reporter, mRNA; actives raise or lower the signal. An outline of the steps: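 Transient MRTU transfection of HepG2; 24 h compound treatment; TriZol RNA, oligo(dT) RT, reporter PCR, 6-FAM primer extension, HpaI cut, CE. Gain/loss of signal vs DMSO.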

The nature of test [13]: ATG_MRE_CIS: Attagene CIS-FACTORIAL HepG2 Assay for human Metal Responsive Element (MRE) (AID 2282954). The conditions noted are these: HepG2 MRE cis-reporter transcription, Attagene multiplex; actives raise or lower the signal. An outline of the steps:
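Readout: capillary electrophoresis of 6-FAM-labelled, HpaI-digested RT-PCR reporter products. System: HepG2 cells carrying transient multiplexed cis reporters, dosed 24 h. Analysis: bidirectional fit, DMSO baseline.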

In test [14] the target is Paired box protein Pax-6 (Homo sapiens) (UniProt P26367). Nature of the test: ATG_Pax6_CIS: Attagene CIS-FACTORIAL HepG2 Assay for human Paired Box 6 (PAX6) (AID 2282956). The conditions noted are these: HepG2 CIS-FACTORIAL PAX6 reporter transcription, RNA readout; actives raise or lower the signal. The gist of the method:
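Values derive from bidirectional curve fitting of reporter mRNA signal relative to DMSO. HepG2 cells bearing transfected cis-regulated MRTUs were exposed for 24 h; transcripts were read by RT-PCR and capillary electrophoresis.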

Test [15] in a line: ATG_PXRE_CIS: Attagene CIS-FACTORIAL HepG2 Assay for human Pregnane X Receptor Element (PXRE) (AID 2282957). The conditions noted are these: HepG2 Attagene CIS-FACTORIAL PXRE reporter, mRNA; actives raise or lower the signal. An outline of the steps:
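Endogenous transcription factor activity in HepG2 was gauged through induction of reporter mRNA driven by a cis-regulating promoter element, sampled 24 h post-treatment. Activity was fitted in both directions against DMSO negative control.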

A short description of test [16]: ATG_Sox_CIS: Attagene CIS-FACTORIAL HepG2 Assay for human SRY-box transcription factor (SOX) (AID 2282960). To be noted: HepG2 Attagene cis-factorial SOX reporter, mRNA; actives raise or lower the signal. An outline of the steps:
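HepG2, cis reporter units, 24 h exposure. Reporter mRNA: RT-PCR → FAM labelling → HpaI → CE fluorescence. Bidirectional fit vs DMSO.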

Test [17] in a line: ATG_SREBP_CIS: Attagene CIS-FACTORIAL HepG2 Assay for human Sterol Regulatory Element Binding (SREBP) (AID 2282962). To be noted: HepG2 Attagene cis-factorial SREBP reporter, mRNA; actives raise or lower the signal. The gist of the method: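 Values derive from bidirectional curve fitting with DMSO as baseline. The underlying measurement is reporter mRNA from cis-element-regulated units in transiently transfected HepG2, quantified by RT-PCR and capillary electrophoresis after 24 h exposure.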

Test [18] is described as follows: ATG_TCF_b_cat_CIS: Attagene CIS-FACTORIAL HepG2 Assay for human T-Cell-Factor with beta-catenin (TCF/b-cat) (AID 2282965). The conditions noted are these: HepG2 TCF/beta-catenin cis-reporter transcription, actives raise or lower the signal. The gist of the method:
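In this cis-format system, transfected HepG2 cells report endogenous transcription factor activity. Readout after 24 h exposure is reporter transcript abundance from RT-PCR and capillary electrophoresis, analysed for gain or loss of signal versus DMSO.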

Test [19] is described as follows: ATG_TAL_CIS: Attagene CIS-FACTORIAL HepG2 Assay for human TAL Basal Promoter (AID 2282966).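 Also: background control endpoint measuring basal TAL promoter reporter mRNA not a specific factor.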 To be noted: HepG2 Attagene cis-factorial TAL promoter reporter; actives raise or lower the signal. The gist of the method: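 Endogenous transcription-factor activity is sensed in HepG2 cells through transfected cis-promoter reporter constructs. After 24 h dosing, reporter transcripts are quantified by RT-PCR and capillary electrophoresis. Gain or loss of signal is fitted relative to DMSO.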

Test [20] can be described thus: ATG_TGFb_CIS: Attagene CIS-FACTORIAL HepG2 Assay for human Transforming Growth Factor (TGF) (AID 2282967). To be noted: HepG2 Attagene CIS TGFb reporter, mRNA transcription; actives raise or lower the signal. An outline of the steps: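 HepG2 cells transiently transfected with cis-promoter-driven multiple reporter units measure endogenous TF activity; reporter mRNA quantified at 24 h by RT-PCR, FAM labeling, HpaI digestion and capillary electrophoresis. Bidirectional fit vs DMSO.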

Structures are written as SMILES. The source made the active and inactive calls. The calls were made as follows: active = hit-call score of the fitted dose curve at least 0.9, where 1 is the maximum; inactive = score below 0.9.

Sequence of Transcription factor E2F1 (Homo sapiens) (Q01094 whole entry, looked up): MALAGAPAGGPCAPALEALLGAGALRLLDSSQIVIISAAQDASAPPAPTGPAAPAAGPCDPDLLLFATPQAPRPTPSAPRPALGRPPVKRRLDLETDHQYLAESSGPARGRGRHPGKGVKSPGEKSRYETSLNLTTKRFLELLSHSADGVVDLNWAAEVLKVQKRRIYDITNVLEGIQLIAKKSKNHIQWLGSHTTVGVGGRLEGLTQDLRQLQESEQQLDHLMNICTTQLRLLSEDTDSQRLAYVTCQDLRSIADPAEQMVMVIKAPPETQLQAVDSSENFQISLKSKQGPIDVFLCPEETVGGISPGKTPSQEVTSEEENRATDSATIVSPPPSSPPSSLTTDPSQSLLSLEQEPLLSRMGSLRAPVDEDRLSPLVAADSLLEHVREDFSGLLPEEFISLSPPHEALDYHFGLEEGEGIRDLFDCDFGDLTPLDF
Sequence of Paired box protein Pax-6 (Homo sapiens) (P26367 whole entry, looked up): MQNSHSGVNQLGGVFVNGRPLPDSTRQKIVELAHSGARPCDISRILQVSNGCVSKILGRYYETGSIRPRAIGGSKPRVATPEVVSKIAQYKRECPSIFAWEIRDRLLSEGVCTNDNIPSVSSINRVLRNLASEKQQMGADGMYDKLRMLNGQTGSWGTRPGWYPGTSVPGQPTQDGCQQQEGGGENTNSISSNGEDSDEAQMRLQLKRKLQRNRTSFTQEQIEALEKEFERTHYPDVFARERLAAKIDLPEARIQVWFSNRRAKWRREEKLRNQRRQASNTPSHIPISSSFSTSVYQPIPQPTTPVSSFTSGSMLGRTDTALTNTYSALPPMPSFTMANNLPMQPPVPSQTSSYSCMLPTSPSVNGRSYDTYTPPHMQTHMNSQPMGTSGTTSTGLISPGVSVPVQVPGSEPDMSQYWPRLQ
Sequence of Hepatocyte nuclear factor 3-beta (Homo sapiens) (Q9Y261 whole entry, looked up): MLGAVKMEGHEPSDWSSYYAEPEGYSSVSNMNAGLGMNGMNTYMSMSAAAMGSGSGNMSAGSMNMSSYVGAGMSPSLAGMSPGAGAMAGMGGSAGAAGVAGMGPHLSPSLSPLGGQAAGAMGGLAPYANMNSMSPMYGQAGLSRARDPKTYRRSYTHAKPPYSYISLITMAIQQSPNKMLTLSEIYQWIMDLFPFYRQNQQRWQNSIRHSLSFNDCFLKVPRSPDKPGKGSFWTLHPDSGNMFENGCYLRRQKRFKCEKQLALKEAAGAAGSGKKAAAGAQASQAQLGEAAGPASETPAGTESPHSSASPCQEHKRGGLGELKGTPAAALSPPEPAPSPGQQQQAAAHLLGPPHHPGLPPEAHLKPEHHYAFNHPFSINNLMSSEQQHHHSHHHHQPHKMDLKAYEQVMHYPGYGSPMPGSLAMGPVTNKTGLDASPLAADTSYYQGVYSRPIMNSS

In general, AC50 refers to the concentration giving half of the maximal activity seen. `C[C@]12CCC(=O)C(O)=C1CC[C@@H]1[C@@H]2CC[C@]2(C)C(=O)CC[C@@H]12`: the result in test [1], in test [2], in test [3], in test [4], in test [5] and in [6] was inactive. Moreover, the result in test [7], in test [8], in [9], in test [10], in test [11] and in [12] was inactive. The compound was classed as inactive in test [13], in [14], in test [16], in test [18], in test [19] and in test [20]. Further, the AC50 in [15] was 11.2 µM (active); in test [17], 27.6 µM (active).
As for `c1cc(OCC2CO2)ccc1Cc1ccc(OCC2CO2)cc1` (stereo not given), the half-maximal activity concentration (AC50) in [1] was 49.6 µM (active); in test [2] it was 48.3 µM (active); in test [3], 57.9 µM (active); in test [6], 33.4 µM (active); in test [11], 49.1 µM (active); in [13], 42.6 µM (active). The AC50 in test [14] was 33.4 µM (active); in test [15] it was 8.22 µM (active); in test [16], 33.4 µM (active); in test [17], 33.4 µM (active); in test [18] it was 35.2 µM (active). In addition, the outcome in [4], in test [5], in [7], in [8], in test [9] and in [10] was inactive. The compound was classed as inactive in test [12], in test [19] and in test [20].
Regarding `N#Cc1cc(I)c(O)c(I)c1`, the compound was classed as inactive in test [1], in test [2], in [3], in [4], in test [5] and in [6]. For the same compound, the compound was classed as inactive in [7], in test [8], in [9], in test [10], in test [11] and in test [12]. In addition, the outcome in test [13], in [14], in [15], in [16], in [17] and in [18] was inactive. In addition, the compound was called inactive in [19] and in [20].
Take `CCOC(=O)COc1ccc(Cl)cc1Cl`: the call in test [1], in test [2], in test [3], in [4], in [5] and in test [6] was inactive. In addition, the result in test [7], in test [8], in test [9], in test [10], in [11] and in test [12] was inactive. Moreover, the compound was called inactive in test [13], in test [14], in [15], in test [16], in [17] and in test [18]. Moreover, the outcome in [19] and in test [20] was inactive.
Regarding `CCOC(=O)NC(=S)Nc1ccccc1NC(=S)NC(=O)OCC`, the outcome in [1], in [2], in [3], in test [4], in test [5] and in test [6] was inactive. The result in test [7], in test [8], in test [9], in test [10], in test [11] and in test [12] was inactive. For the same compound, the outcome in [13], in [14], in test [16], in [17], in test [18] and in [19] was inactive. In addition, the compound was classed as inactive in [20]. Also, the AC50 in test [15] is 1.68 µM (active).

(Values after PubChem BioAssay (EPA / NIEHS).)
